Reference: the supplement of paper PMC3334620
Over roughly 33,000 sequences, “E-score (-0.5 to 0.5)” has its median near -0.016; the highest 2% begin near 0.32. The entries come from a sample that favours the highest values as a whole.

Molecular target: T1, Stp1 (UniProt B3LFK1)
T1 sequence: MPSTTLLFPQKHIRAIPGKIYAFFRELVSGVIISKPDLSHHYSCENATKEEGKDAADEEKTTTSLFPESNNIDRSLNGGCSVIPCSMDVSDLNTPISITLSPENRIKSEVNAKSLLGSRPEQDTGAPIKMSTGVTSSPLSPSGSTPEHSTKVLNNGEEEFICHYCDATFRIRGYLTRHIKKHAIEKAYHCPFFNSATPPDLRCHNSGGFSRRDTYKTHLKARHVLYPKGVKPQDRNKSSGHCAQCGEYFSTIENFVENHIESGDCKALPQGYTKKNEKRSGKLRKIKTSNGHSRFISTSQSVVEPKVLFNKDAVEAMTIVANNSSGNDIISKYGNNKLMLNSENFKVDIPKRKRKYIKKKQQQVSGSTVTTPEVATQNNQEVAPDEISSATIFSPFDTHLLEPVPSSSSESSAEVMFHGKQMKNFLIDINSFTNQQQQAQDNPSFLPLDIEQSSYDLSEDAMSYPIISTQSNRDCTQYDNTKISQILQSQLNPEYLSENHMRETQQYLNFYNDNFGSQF
Experiment: PBM E-score (8-mer binding enrichment) (E-score (-0.5 to 0.5)); higher = stronger / more preferred TF binding
Conditions: protein concentration: 200 nM; construct: GST-full length
Procedure: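 Universal 'all 10-mer' protein binding microarrays (Agilent AMADID 015681) probed with GST-tagged S. cerevisiae TFs (full-length or DBD) made by in vitro transcription/translation (PURExpress), about 100-200 nM. Bound TF was detected with fluorescent anti-GST. Each ungapped 8-mer (which stands for itself and its reverse complement) is scored by the PBM enrichment score (E-score), a modified Wilcoxon-Mann-Whitney statistic from -0.5 to +0.5, computed with the Universal PBM Analysis Suite. Scale: above 0.35 generally sequence-specific binding.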

| Sequence | PBM E-score |
| --- | --- |
| CCGCGTCA | 0.214 |
| ACCGTGTA | 0.0338 |
| GAAGAGGA | -0.286 |
| AGAGGTCG | -0.096 |
| AGGGTAAC | -0.165 |
| AACGCATG | -0.0148 |
| ACGCCTTA | 0.294 |
| CCAAAGTC | -0.132 |
| CCGTATAA | 0.341 |
| CCTTTTTC | 0.104 |
| AAAACGGA | 0.201 |
| TCCCCAAA | -0.0405 |
| AACATAGG | 0.0786 |
| ATTTGGAA | 0.0474 |
| CCCGTAGC | -0.24 |
| AAGTCTCG | -0.199 |
| CACGAGGA | 0.102 |
| CGAGGCGC | 0.456 |
| TCGTATAA | 0.136 |
| GGGCGCCA | 0.309 |
| CCGGCGAA | 0.088 |
| CAGACGGC | 0.42 |

| Sequence | PBM E-score |
| --- | --- |
| GACGCGAC | -0.0598 |
| CACAATGC | 0.00061 |
| CACGGCAA | 0.469 |
| AGGCTCAG | -0.0826 |
| CTGGATAA | 0.0621 |
| ATGCGAAC | -0.103 |
| TCCGTGAA | 0.0172 |
| AGTTGAGA | -0.0601 |
| GCCTGGTA | -0.227 |
| GCATTGGC | -0.0163 |
| AACGGGGC | 0.186 |
| AAAAGCCG | 0.326 |
| CGGCAACA | 0.368 |
| GGGCGTCA | -0.037 |
| CCGCCGAA | 0.216 |
| GCTCAACA | 0.00726 |
| CCGTGCCC | 0.365 |
| CCGAGCCC | -0.29 |
| AGAAAGGC | 0.206 |
| ATGCTATC | -0.218 |
| GGCGGCAC | 0.446 |
| GATGGTCC | -0.219 |

| Sequence | PBM E-score |
| --- | --- |
| CCAGCGGC | 0.256 |
| AGGCACGC | 0.209 |
| CGGCGCTC | 0.427 |
| AACGCTCT | -0.216 |
| ACGCCGCT | 0.423 |
| GACGCCGA | 0.304 |
| ACATAAGC | 0.00404 |
| GAAAGACC | -0.321 |
| GAAGGTGA | 0.0707 |
| GCGGCGGA | 0.358 |
| AATATAAT | 0.0522 |
| ATAATGCC | 0.325 |
| AAGAGCGA | -0.231 |
| GCTTAGAC | -0.11 |
| ACCGCCGT | 0.449 |
| ATGATGCG | 0.148 |
| ATACTGGC | -0.284 |
| AAAGGCTT | -0.0867 |
| CGTCACGA | 0.0354 |
| GACGGGGC | 0.143 |
| AGGCATTC | 0.106 |
| ATCGAAGA | 0.171 |

| Sequence | PBM E-score |
| --- | --- |
| AGGCACAG | 0.133 |
| ACGGCTCG | 0.444 |
| GGCGGCGA | 0.276 |
| CAAAGCCA | 0.0366 |
| CATACGGC | 0.472 |
| ACGACGCA | 0.0151 |
| CCTCGGGA | -0.121 |
| AGGTACCC | -0.414 |
| AACACTTA | 0.0357 |
| GGGCAATA | 0.0993 |
| CGGCTCAG | 0.379 |
| TAACCACA | -0.022 |
| GTCTACAA | -0.0248 |
| GGGGGCAC | -0.266 |
| ATAAATGG | 0.0779 |
| CGCATCGA | 0.0903 |
| GCCGTCCC | 0.378 |
| AGCGCAGC | -0.112 |
| TGGCGAAA | 0.088 |
| AATCGATG | 0.174 |
| ATATGCCC | -0.155 |
| ATACCGCC | 0.1 |
